# Source: PMC5540273 (PLoS ONE, 2017)
# pKd: −log10 of the molar value.
# Key:
# [1] = tested on: T1, VPS34
# T1 construct: gene PIK3C3
# [2] = tested on: T2, p38-alpha
# T2 construct: gene MAPK14
# [3] = tested on: AAK1; details: concentration: 1 μM, replicates: in singlicate; n = 1
# [4] = tested on: ABL1-nonphosphorylated; details: concentration: 1 μM, replicates: in singlicate; n = 1
# [5] = tested on: ABL1-phosphorylated; details: concentration: 1 μM, replicates: in singlicate; n = 1
# [6] = tested on: ABL2; details: concentration: 1 μM, replicates: in singlicate; n = 1
# [7] = tested on: ACVR1B; details: concentration: 1 μM, replicates: in singlicate; n = 1
# [8] = tested on: ACVR1; details: concentration: 1 μM, replicates: in singlicate; n = 1
# [9] = tested on: ACVR2A; details: concentration: 1 μM, replicates: in singlicate; n = 1
# [10] = tested on: T3, YSK4
# T3 construct: gene MAP3K19
# [11] = tested on: WNK4
# [12] = tested on: ULK3
# [13] = tested on: T4, YANK3
# T4 construct: gene STK32C
# [14] = tested on: T5, YSK1
# T5 construct: gene STK25
# [15] = tested on: T6, VEGFR2
# T6 construct: gene KDR
# [16] = tested on: TYK2(JH2domain-pseudokinase)
# 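Throughout, for %Inh: KINOMEscan kinase panel screen.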
# 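Throughout, for pKd: kd values determined as follow-up on hits from a single-replicate KINOMEscan panel screen.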
Compound,pKd [1],pKd [2],%Inh [3],%Inh [4],%Inh [5],%Inh [6],%Inh [7],%Inh [8],%Inh [9],pKd [10],pKd [11],pKd [12],pKd [13],pKd [14],pKd [15],pKd [16]
Cc1cccc(-c2nc(-c3ccc(S(C)(=O)=O)cc3)sc2-c2ccnc(NCCc3ccccc3)c2)c1,5.08,5.72,12%,90.7%,21%,0%,8%,0%,0%,–,–,–,–,–,–,–
Cc1cc(-c2ccc3c(c2)CC[C@@H](N[C@@H](C)c2ccccc2)C3)cnc1N.Cl [GW412617],–,–,100%,8%,9%,6%,0%,34%,0%,5.62,–,–,–,–,–,–
COc1ccccc1CNC(=O)c1cc(C(=O)c2ccccc2C)c[nH]1 [GSK364507],–,6.57,2%,0%,0%,21%,0%,0%,0%,–,–,–,–,–,–,–
Cc1ccc(-c2cc(-c3c[nH]nc3-c3ccccn3)ccn2)cc1 [GW684088],–,–,22%,35%,21%,0%,65%,29%,0%,–,< 5.00,–,–,–,–,–
COc1ccc(CNC(=O)NC2CCN(c3ccnc(Nc4cc(OC)c(OC)c(OC)c4)n3)C2)cc1 (stereo not drawn) [GSK1379748],–,–,49%,0%,0%,0%,0%,15%,0%,–,–,6.26,–,–,–,–
CN(C)CCN(C)C(=O)c1cc(-c2ccncc2)c(-c2ccc(Cl)c(O)c2)o1.Cl.Cl [SB-710397],–,6.13,6%,2%,6%,17%,0%,0%,0%,–,–,–,–,–,–,–
Cc1ccc(NC(=O)Nc2cccc(Cl)c2)cc1-c1ccc(C(=O)Nc2ccncc2)cc1 [GSK1398468],–,–,37%,0%,1%,17%,0%,0%,0%,7.21,–,–,–,–,–,–
O=C(Nc1ccccc1)Nc1cccc(Oc2ccc3nccn3n2)c1,–,–,0%,89%,6%,31%,0%,0%,0%,6.57,–,–,–,–,–,–
Cc1c(Cn2ccn3c(=O)cc(N4CCOCC4)nc23)cccc1C(F)(F)F [GSK2289044],7.19,–,16%,0%,0%,0%,0%,3%,0%,–,–,–,–,–,–,–
COc1cc(Nc2nccc(N3CCC(NC(=O)Nc4cc(C)ccc4C)C3)n2)cc(OC)c1OC (stereo not drawn) [GSK1379762],–,–,46%,0%,0%,22%,0%,12%,0%,–,–,5.37,–,–,–,–
Cc1cccc(-c2nc(Nc3cccc(C(N)=O)c3)c3ccccc3n2)n1 [GW876019],–,–,0%,25%,20%,15%,83%,0%,12%,–,–,–,–,–,–,–
CCCc1ccc(S(=O)(=O)NC2CCN(c3ccnc(Nc4ccc(F)cc4)n3)C2)cc1 (stereo not drawn) [GSK1379715],–,–,1%,0%,0%,6%,0%,16%,0%,–,–,–,< 5.00,< 5.00,–,–
Cc1nnc(-c2ccc3occ(-c4ccc(S(C)=O)cc4)c3c2)[nH]1 (stereo not drawn),7.21,–,25%,17%,0%,7%,0%,0%,23%,–,–,–,–,–,–,–
Cn1ccc2ncnc(Oc3ccc(NC(=O)Nc4ccccc4)cc3)c21,–,–,0%,26%,0%,0%,0%,0%,0%,6.77,–,–,–,–,7.35,–
Cc1csc(-c2nc(Nc3ccncc3)c3ccccc3n2)n1 [GW869640],–,–,31%,31%,15%,7%,94.7%,0%,3%,–,–,–,–,–,–,6.28
COc1cc2ncnc(Nc3ccc4nc(-c5ccccc5)[nH]c4c3)c2cc1OC.Cl [GW282450],–,–,6%,0%,0%,5%,0%,0%,0%,–,–,–,–,–,–,–
